The values that follow come from paper PMC7862700, “An all-to-all approach to the identification of sequence-specific readers for epigenetic DNA modifications on cytosine”.

Holding throughout (experiment): DAPPL (digital affinity profiling via proximity ligation, sequencing); 10 mM Tris-HCl pH 7.5, 50 mM NaCl, 1 mM DTT, 4% glycerol, room temperature, 30 min; GST-TFs on glutathione beads, 16-mer random dsDNA library, 0.1% formaldehyde crosslink after washing; high values mean tight binding
Conditions in all cases: protein: recombinant; tags: N-terminal GST; dsDNA, one strand shown

One assay concerns the target T1, FLI1 (Homo sapiens, UniProt Q01543 1-452).
T1 sequence: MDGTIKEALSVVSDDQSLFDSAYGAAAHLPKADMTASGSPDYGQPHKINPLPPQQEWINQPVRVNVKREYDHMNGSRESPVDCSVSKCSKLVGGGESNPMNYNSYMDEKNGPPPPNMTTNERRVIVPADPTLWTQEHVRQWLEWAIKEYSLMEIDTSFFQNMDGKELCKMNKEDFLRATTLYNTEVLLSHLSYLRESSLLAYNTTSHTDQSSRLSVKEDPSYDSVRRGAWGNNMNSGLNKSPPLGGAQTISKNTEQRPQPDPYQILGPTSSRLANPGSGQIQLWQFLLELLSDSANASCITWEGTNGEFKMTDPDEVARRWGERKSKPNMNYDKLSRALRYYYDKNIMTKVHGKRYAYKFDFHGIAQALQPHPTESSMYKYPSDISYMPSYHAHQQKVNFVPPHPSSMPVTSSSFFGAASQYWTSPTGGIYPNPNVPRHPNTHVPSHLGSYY
In short, it runs like this: (§1)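 Each value of binding signal is a hexamer's read frequency for a factor divided by the same hexamer's frequency in the tag-only sample. Barcoded, bead-captured GST fusions of human transcription factors made in yeast were pooled with that sample and incubated with 200 nmole of a random double-stranded 16-mer DNA library in Tris/NaCl/DTT/glycerol buffer at room temperature for 30 min. Washing, 0.1% formaldehyde crosslinking, proximity ligation, PCR and Illumina NextSeq500 sequencing followed.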

The target of another assay is T2, ELK1 (Homo sapiens, UniProt P19419 1-428).
T2 sequence: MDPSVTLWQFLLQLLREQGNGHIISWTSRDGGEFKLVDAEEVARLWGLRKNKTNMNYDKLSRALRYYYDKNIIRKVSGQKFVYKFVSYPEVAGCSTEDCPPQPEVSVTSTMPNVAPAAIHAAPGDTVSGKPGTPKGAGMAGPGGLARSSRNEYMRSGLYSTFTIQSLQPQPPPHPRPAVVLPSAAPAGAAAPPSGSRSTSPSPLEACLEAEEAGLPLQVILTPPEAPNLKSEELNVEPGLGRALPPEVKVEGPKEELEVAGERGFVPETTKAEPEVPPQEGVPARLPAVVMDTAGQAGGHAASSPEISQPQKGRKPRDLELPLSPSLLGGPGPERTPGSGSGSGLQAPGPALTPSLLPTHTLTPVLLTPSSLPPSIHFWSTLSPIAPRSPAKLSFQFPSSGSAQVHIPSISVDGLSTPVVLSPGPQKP
In short, it runs like this:
as §1

In the next assay the target is T3, GABPA (Homo sapiens, UniProt Q06546 1-454).
T3 sequence: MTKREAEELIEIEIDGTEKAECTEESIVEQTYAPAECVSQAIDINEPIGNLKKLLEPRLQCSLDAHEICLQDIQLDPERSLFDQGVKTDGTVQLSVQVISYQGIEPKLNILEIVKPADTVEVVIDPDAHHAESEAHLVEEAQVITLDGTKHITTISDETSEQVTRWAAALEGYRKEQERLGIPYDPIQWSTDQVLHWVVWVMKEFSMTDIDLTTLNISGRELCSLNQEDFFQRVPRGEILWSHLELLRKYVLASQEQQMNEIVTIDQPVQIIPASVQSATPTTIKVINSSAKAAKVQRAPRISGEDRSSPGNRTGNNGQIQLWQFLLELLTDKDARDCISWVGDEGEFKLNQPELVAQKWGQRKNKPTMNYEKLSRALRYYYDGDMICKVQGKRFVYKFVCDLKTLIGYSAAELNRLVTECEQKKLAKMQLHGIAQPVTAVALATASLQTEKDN
Put shortly:
as §1

Another assay has as its target T4, ERG (Homo sapiens, UniProt P11308 1-479).
T4 sequence: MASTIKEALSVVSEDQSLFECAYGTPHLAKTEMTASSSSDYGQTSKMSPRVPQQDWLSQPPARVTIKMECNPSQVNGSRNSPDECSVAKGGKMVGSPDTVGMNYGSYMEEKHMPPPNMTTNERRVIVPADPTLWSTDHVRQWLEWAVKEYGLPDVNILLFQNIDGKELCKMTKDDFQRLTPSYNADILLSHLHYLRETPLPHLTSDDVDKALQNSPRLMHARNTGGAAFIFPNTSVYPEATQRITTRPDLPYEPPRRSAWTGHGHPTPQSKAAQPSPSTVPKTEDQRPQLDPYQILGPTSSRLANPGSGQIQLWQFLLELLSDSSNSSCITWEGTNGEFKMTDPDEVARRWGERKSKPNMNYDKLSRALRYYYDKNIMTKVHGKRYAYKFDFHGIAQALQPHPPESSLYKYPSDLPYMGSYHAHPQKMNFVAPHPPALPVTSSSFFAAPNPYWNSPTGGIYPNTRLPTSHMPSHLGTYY
Put shortly: as §1

A further assay has as its target ELF1 (Homo sapiens, UniProt P32519 1-619). In short, it runs like this:
as §1

For the next assay, the target named is T5, EHF (Homo sapiens, UniProt Q9NZC4 1-300).
T5 sequence: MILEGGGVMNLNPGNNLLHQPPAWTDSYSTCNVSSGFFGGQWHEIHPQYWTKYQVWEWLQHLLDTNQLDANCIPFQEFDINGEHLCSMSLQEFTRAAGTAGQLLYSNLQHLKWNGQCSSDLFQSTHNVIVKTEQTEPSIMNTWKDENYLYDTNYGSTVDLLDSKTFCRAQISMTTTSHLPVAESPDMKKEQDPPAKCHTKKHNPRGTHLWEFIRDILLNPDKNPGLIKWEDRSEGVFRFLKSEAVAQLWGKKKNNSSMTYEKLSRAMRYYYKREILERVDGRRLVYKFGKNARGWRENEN
Put shortly: as §1

The next assay has as its target SPI1 (Homo sapiens, UniProt P17947 1-270). Put shortly:
as §1

A further assay addresses SPIB (Homo sapiens, UniProt Q01892 1-262). In short, it runs like this: as §1
The target in a further assay is T6, ELK3 (Homo sapiens, UniProt P41970 1-407).
T6 sequence: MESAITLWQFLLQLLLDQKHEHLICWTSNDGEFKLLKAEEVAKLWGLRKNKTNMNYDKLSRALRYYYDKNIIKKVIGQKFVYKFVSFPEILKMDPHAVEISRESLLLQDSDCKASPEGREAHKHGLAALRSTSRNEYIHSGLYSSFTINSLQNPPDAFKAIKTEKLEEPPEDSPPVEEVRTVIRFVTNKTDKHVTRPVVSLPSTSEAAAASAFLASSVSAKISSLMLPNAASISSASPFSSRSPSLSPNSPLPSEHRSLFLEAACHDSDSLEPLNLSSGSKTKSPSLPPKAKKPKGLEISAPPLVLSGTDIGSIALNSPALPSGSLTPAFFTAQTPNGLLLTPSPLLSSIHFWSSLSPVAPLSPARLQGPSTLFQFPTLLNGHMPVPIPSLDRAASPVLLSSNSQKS
Put shortly:
as §1

A further assay deals with T7, FEV (Homo sapiens, UniProt Q99581 1-238).
T7 sequence: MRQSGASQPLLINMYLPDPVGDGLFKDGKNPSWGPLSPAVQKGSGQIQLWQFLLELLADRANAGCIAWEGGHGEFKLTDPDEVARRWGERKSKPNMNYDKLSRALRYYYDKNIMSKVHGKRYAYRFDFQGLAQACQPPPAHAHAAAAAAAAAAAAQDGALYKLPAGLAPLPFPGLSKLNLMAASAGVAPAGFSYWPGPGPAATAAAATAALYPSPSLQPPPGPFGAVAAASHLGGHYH
In short, it runs like this:
as §1

Another assay has as its target T8, SPIC (Homo sapiens, UniProt Q8N5J4 1-248).
T8 sequence: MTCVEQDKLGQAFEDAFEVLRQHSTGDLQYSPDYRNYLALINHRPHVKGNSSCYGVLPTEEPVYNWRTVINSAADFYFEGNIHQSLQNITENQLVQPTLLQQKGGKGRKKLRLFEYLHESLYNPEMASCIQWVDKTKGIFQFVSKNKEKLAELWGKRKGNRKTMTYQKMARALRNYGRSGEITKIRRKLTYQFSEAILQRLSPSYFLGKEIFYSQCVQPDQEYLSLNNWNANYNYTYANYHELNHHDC
In short, it runs like this:
as §1

ELF1, sequence (P32519 whole entry): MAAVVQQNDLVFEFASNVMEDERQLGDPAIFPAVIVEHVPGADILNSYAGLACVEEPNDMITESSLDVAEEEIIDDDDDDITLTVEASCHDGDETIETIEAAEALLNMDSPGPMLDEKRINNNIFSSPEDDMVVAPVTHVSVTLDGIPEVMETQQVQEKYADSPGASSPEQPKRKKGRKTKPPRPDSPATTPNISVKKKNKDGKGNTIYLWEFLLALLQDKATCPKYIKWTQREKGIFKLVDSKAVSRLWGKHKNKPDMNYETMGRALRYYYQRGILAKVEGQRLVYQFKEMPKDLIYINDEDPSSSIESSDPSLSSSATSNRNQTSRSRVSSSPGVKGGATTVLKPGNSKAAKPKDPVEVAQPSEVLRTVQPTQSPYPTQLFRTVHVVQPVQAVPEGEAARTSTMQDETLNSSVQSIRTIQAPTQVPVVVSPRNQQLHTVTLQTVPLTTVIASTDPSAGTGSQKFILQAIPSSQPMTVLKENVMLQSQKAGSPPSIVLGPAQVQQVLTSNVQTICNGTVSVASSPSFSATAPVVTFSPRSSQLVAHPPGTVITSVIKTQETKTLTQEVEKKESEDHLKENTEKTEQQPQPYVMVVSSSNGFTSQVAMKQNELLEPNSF
SPIB, sequence (Q01892 whole entry): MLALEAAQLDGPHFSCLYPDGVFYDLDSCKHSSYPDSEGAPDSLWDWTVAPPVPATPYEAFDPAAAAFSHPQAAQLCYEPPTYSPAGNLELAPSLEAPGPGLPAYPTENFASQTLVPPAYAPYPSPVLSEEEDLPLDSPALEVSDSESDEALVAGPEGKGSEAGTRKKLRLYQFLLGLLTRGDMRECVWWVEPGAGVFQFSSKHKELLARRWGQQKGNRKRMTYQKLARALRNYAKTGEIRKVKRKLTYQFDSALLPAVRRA

As for ATGGGG, the binding signal is 1.11 fold enrichment (6-mer frequency, TF over GST control) with FLI1; 1.09 fold enrichment (6-mer frequency, TF over GST control) with ELK1; 1.08 fold enrichment (6-mer frequency, TF over GST control) with GABPA; 1.07 fold enrichment (6-mer frequency, TF over GST control) with ERG; 1.06 fold enrichment (6-mer frequency, TF over GST control) with ELF1; 1.11 fold enrichment (6-mer frequency, TF over GST control) with EHF. Besides, the binding signal is 1.11 fold enrichment (6-mer frequency, TF over GST control) with SPI1; 1.14 fold enrichment (6-mer frequency, TF over GST control) with SPIB; 1.05 fold enrichment (6-mer frequency, TF over GST control) with ELK3; 1.05 fold enrichment (6-mer frequency, TF over GST control) in the assay with FEV; 1.16 fold enrichment (6-mer frequency, TF over GST control) in the assay with SPIC.
